A short description of test [1]: CCTE_Shafer_MEA_dev_AB: CCTE's Alamar Blue Assay for Cytotoxicity in the Neural Network Formation Assay, Shafer Lab (AID 2284083; active = hit-call score of the fitted dose curve at least 0.9, where 1 is the maximum;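 note: resazurin reduction fluorescence as viability of cultured neurons; twelve days of exposure from plating with re-dosing on DIV 5 and 9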). The gist of the method: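 Fluorescent resazurin reduction serves as the viability read-out, with DMSO as negative control and baseline. Cells were primary rat cortical neurons grown on MEA plates and dosed from day 0 to day 12, treatment renewed on DIV 5 and 9.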
For orientation: Resazurin is reduced to fluorescent resorufin, in cell work by metabolically active cells.

Test [2] can be described thus: CCTE_Shafer_MEA_dev_mutual_information_norm: CCTE's Neural Network Formation Assay for Mutual Information Normalization, Shafer Lab (AID 2284091). An outline of the steps: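 Shared information across electrodes, tracked on days 5, 7, 9 and 12 of network development and collapsed as trapezoidal area under the curve. Rat cortical cultures were treated continuously from plating, with treatment renewed at feeds on DIV 5 and 9; DMSO baseline, negative-direction fit.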

A short description of test [3]: UKN4_HCS_LUHMES_neurite_outgrowth: University of Konstanz (UKN) Leist Lab Neurite Outgrowth Assay in human LUHMES cells (UKN4) (AID 2284206). Conditions: actives raise or lower the signal. An outline of the steps:
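After 24 h compound treatment beginning shortly after replating of 2-day-differentiated LUHMES cells, calcein-AM and H-33342 live staining allowed high-content imaging of neurite area and viability. Fitted bidirectionally against DMSO.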

Test [4] is described as follows: IUF_NPC1a_proliferation_area_72hr: Leibniz Research Institute for Environmental Medicine (IUF) 72-hour Neural Progenitor Cell Proliferation Area Assay (NPC1a) (AID 2284208). An outline of the steps:
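Read-out: increase in sphere area over 72 h by automated phase-contrast imaging, fitted in positive direction versus DMSO baseline. One hNPC sphere (0.25-0.35 mm) per well in EGF/FGF medium; growth-factor withdrawal served as positive control.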

Test [5] can be described thus: IUF_NPC1_viability_72hr: Viability Assessment at 72 hours in the Leibniz Research Institute for Environmental Medicine (IUF) Neural Progenitor Cell Proliferation Assay (NPC1) (AID 2284209). An outline of the steps: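 Viability was measured by resazurin-to-resorufin fluorescence (alamar blue) after 72 h of continuous exposure without compound renewal. Each well held one hNPC sphere (gestational week 16-19 fetal cortex, 0.25-0.35 mm) cultured in EGF/FGF proliferation medium at 37C and pH 7.2-7.6.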

Test [6] is described as follows: UKN4_HCS_LUHMES_cell_viability: Viability Assessment in the University of Konstanz (UKN) Leist Lab Neurite Outgrowth Assay in human LUHMES cells (UKN4) (AID 2284232). An outline of the steps:
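Viability was read by high-content imaging of calcein-AM/H-33342-stained cells after 24 h toxicant exposure, staining included. Cells: human LUHMES on day 2 of dopaminergic differentiation, dosed shortly after attachment; DMSO baseline, bidirectional curve fitting.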

Test [7] is described as follows: UKN2_HCS_IMR90_cell_viability: Viability Assessment in the University of Konstanz (UKN) Leist Lab Neural Crest Cell Migration Assay in human induced IMR90 Pluripotent Stem Cells (UKN2) (AID 2284233).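 Note: cells exposed to compound for 24 h after a 24 h migration phase.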 The gist of the method: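 After calcein-AM/Hoechst staining, viability is quantified by high-content fluorescence imaging, relative to DMSO, in iPSC (IMR90)-derived neural crest cells. Exposure lasts 24 h, starting after a 24 h migration period on PLO/laminin/fibronectin coating.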

A short description of test [8]: IUF_NPC2c_oligodendrocyte_migration_120hr: Leibniz Research Institute for Environmental Medicine (IUF) 120-hour Neural Progenitor Cell Migration Assay for Oligodendrocyte Migration (NPC2c) (AID 2284297).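 Note: O4-positive oligodendrocyte migration distance divided by radial glia migration distance.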 The gist of the method:
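Human fetal cortex-derived neural progenitor spheres (0.3 mm) were plated on poly-D-lysine/laminin in N2 differentiation medium and exposed to 7 concentrations for 120 h, with half-medium renewal at day 3. Oligodendrocyte migration distance was normalized to radial glia migration, relative to DMSO.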

Test [9] in a line: IUF_NPC2a_radial_glia_migration_120hr: Leibniz Research Institute for Environmental Medicine (IUF) 120-hour Neural Progenitor Cell Migration Assay for Radial Glia Migration (NPC2a) (AID 2284298). An outline of the steps:
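Single 0.3 mm primary human fetal-cortex (GW 16-19) NPC spheres were plated on poly-D-lysine/laminin in N2 differentiation medium and exposed from day 0 for 120 h, half-medium refreshed day 3. Migration distance came from Hoechst nuclei-density imaging, relative to DMSO.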

Test [10] in a line: IUF_NPC2b_neuronal_migration_120hr: Leibniz Research Institute for Environmental Medicine (IUF) 120-hour Neural Progenitor Cell Migration Assay for Neuron Migration (NPC2b) (AID 2284300). The gist of the method: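 Primary human fetal cortex neural progenitor spheres (0.3 mm) plated on poly-D-lysine/laminin in N2 differentiation medium, exposed 120 h with half-medium refresh at day 3. TUBB3-stained neuron distance from sphere core, normalized to radial glia migration, versus DMSO.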

The nature of test [11]: IUF_NPC3_neuronal_differentiation_120hr: Leibniz Research Institute for Environmental Medicine (IUF) 120-hour Neuronal Differentiation Assay (NPC3) (AID 2284301). The gist of the method: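 Value is percent TUBB3-positive neurons among Hoechst-stained nuclei in the migration area, scored by trained CNN after 120 h differentiation. Primary hNPC spheres on poly-D-lysine/laminin, N2 medium, continuous dosing from day 0, half-refeed day 3; DMSO reference.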

A short description of test [12]: IUF_NPC4_neurite_length_120hr: Leibniz Research Institute for Environmental Medicine (IUF) 120-hour Neuronal Morphology Assay for Neurite Length (NPC4) (AID 2284302). The gist of the method: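 Neurite length, the mean in um across TUBB3-stained neurons, is derived by skeletonization of high-content images after 120 h differentiation. Compound exposure, 7 concentrations plus solvent control, ran from plating of hNPC spheres on poly-D-lysine/laminin, with medium half-replaced on day 3.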

Test [13] can be described thus: IUF_NPC5_oligodendrocyte_differentiation_120hr: Leibniz Research Institute for Environmental Medicine (IUF) 120-hour Oligodendrocyte Differentiation Assay (NPC5) (AID 2284304; active = hit-call score of the fitted dose curve at least 0.9, where 1 is the maximum;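 note: primary human fetal neural progenitor spheres plated to migrate and differentiate; share of O4-positive cells among Hoechst nuclei found by CNN image analysis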). The gist of the method:
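Primary human fetal (GW 16-19) neural progenitor spheres (0.3 mm) plated on poly-D-lysine/laminin in N2 differentiation medium, exposed from day 0 for 120 h with half-medium refresh at day 3; O4-positive cells as percent of Hoechst nuclei, CNN-identified, versus DMSO.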

Test [14] is described as follows: IUF_NPC4_neurite_area_120hr: Leibniz Research Institute for Environmental Medicine (IUF) 120-hour Neuronal Morphology Assay for Neurite Area (NPC4) (AID 2284305; active = hit-call score of the fitted dose curve at least 0.9, where 1 is the maximum). The gist of the method: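 Neurite area (pixels, nuclei excluded) of TUBB3-positive neurons from hNPC spheres differentiating 5 days under continuous exposure at 37 C, 5% CO2. High-content imaging; loss of signal versus DMSO control across 7 concentrations.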

The nature of test [15]: IUF_NPC2-5_cytotoxicity_72hr: Cytotoxicity Assessment at 72 hours in the Leibniz Research Institute for Environmental Medicine (IUF) Neural Progenitor Cell Migration and Differentiation Assay for Cytotoxicity (NPC2-5) (AID 2284306; active = hit-call score of the fitted dose curve at least 0.9, where 1 is the maximum;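 note: LDH release into supernatant measured by resorufin fluorescence marking membrane damage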). An outline of the steps:
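Membrane-integrity cytotoxicity at 72 h, read as LDH-driven resorufin fluorescence in supernatant. hNPC spheres from fetal cortex differentiate on coated plates in N2 medium, 37C, 5% CO2; seven serial compound concentrations plus solvent control (DMSO ≤0.1%).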

Test [16] in a line: IUF_NPC2-5_cytotoxicity_120hr: Cytotoxicity Assessment at 120 hours in the Leibniz Research Institute for Environmental Medicine (IUF) Neural Progenitor Cell Migration and Differentiation Assay (NPC2-5) (AID 2284307; active = hit-call score of the fitted dose curve at least 0.9, where 1 is the maximum). An outline of the steps:
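Human fetal neural progenitor spheres (0.3 mm, GW 16-19 cortex) were plated on poly-D-lysine/laminin in N2 differentiation medium and exposed for 120 h, with half-medium refresh at day 3. LDH release into supernatant was read by resorufin fluorescence.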

Test [17] in a line: IUF_NPC2-5_cell_number_120hr: Cell Number Assessment at 120 hours in the Leibniz Research Institute for Environmental Medicine (IUF) Neural Progenitor Cell Migration and Differentiation Assay (NPC2-5) (AID 2284308).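 Note: count of Hoechst-stained nuclei in migration zone around plated human neural progenitor spheres.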 An outline of the steps:
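Primary human fetal neural progenitor spheres (GW 16-19, 0.3 mm) plated on poly-D-lysine/laminin in N2 differentiation medium, exposed from day 0 for 120 h with half-medium refresh at day 3; Hoechst-positive nuclei counted in migration area versus DMSO control.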

A short description of test [18]: IUF_NPC2-5_viability_120hr: Viability Assessment at 120 hours in the Leibniz Research Institute for Environmental Medicine (IUF) Neural Progenitor Cell Migration and Differentiation Assay (NPC2-5) (AID 2284312). An outline of the steps:
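Alamar blue resorufin fluorescence read after 5 days of differentiation, with compound present from day 0 and replenished at day 3. Primary hNPC spheres on laminin-coated plates, 37C; seven concentrations plus solvent control, fitted against DMSO.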

Results filed as inconclusive are left out. Activity calls are given as the source filed them. Rule for the calls, unless noted: active = hit-call score of the fitted dose curve at least 0.9, where 1 is the maximum; inactive = score below 0.9.

Regarding `C[n+]1ccc(-c2ccccc2)cc1`, the molecule was called inactive in test [1], in test [2], in [5], in [6], in test [7] and in [8]. Moreover, the molecule was classed as inactive in test [9], in test [10], in test [11], in test [12], in [13] and in test [14]. For the same molecule, the molecule was classed as inactive in [15], in test [16], in test [17] and in [18]. The values for the AC50 in test [3] and in [4] were 2.69 µM (active) and 18.7 µM (active), respectively.

For the origin of these results see PubChem BioAssay (EPA / NIEHS).
